Screening results as filed in PubChem.
This excerpt belongs to a sample that is enriched for hits.
Shiga toxin inh = Shiga toxin inhibition; Vero cells, Shiga toxin protein synthesis inhibition reporter; inhibition, % at 38.7 µM; 290,000 tested, 9.2% active; AID 2315; in the data active means inhibition mostly above about 28%, no sharp cut-off; inactive means mostly below about 43%; further: 0% is about no effect
Tb PYK inh = blocks Trypanosoma brucei pyruvate kinase | Q57TT1 | TbPYK enzyme, Kinase-Glo Plus ATP luminescence, 45 min | Potency, µM (top dose mostly 76.8 µM), inactives show top-dose activity, negative = inhibition, usual class: inhibitors | 410,000 tested, 0.12% active | AID 624173; further: potency means the concentration at half of the fitted maximal effect; on the % scale 0 is the no-effect control and ±100 the full control effect; nearly all actives have a fitted effect of over 50% in size
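T. brucei PYK with substrate was exposed to pin-transferred compounds across a concentration series, then started with 130 uM ADP (final). After 45 min at room temperature, Kinase-Glo Plus luminescence was read, normalized and curve-fitted.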
LmPK inh = LmPK (Leishmania mexicana) enzyme inhibition; purified LmPK, Kinase-Glo ATP luminescence, 1 h; Potency, µM (doses to about 57.5 µM), for the others: at the top dose activity change, negative = inhibition, hits mostly inhibitors; 290,000 tested, 0.37% active; AID 1721; further: potency means the concentration at half of the fitted maximal effect; on the % scale 0 is the no-effect control and ±100 the full control effect
Target sequence (Q27686 whole entry, looked up): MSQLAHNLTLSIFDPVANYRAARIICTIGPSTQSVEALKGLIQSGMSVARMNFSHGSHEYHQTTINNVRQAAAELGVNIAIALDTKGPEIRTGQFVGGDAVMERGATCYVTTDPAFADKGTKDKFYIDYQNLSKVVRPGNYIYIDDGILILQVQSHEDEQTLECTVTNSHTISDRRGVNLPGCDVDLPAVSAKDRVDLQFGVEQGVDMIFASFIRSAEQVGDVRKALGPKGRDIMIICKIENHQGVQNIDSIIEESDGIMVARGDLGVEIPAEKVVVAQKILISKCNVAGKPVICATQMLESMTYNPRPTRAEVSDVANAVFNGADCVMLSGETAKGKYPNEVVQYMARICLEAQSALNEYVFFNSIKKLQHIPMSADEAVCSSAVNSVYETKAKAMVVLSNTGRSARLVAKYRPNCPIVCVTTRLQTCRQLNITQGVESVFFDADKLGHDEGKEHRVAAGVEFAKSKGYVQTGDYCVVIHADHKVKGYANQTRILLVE
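Kinase-Glo luminescence read after 1 h RT reaction of 0.1 nM LmPK with 0.5 mM PEP and 0.1 mM ADP. Activity scaled between uninhibited and enzyme-free controls.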
Cycloheximide cs = affects cycloheximide protein synthesis inhibition readout, counter-screen | 300,000 tested, 12% active | max response, % | cell reporter, cycloheximide protein synthesis inhibition counterscreen; in the data active means max response mostly above about 13%, no sharp cut-off; inactive means mostly below about 14%; further: read at 38.3 µM for the half of the compounds with a filed dose; 0% is about no effect
Giardia FBPA inh = Giardia lamblia aldolase inhibition; Potency, µM (highest dose often 59.6 µM), inactives show at the highest dose activity, negative = inhibition, most hits filed as inhibitors; AID 2451; 290,000 tested, 0.71% active; A8B2U2; purified Giardia FBPA; further: potency means the concentration at half of the fitted maximal effect; on the % scale 0 is the no-effect control and ±100 the full control effect; nearly all actives have a fitted effect of over 55% in size
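Giardia FBPA (40 nM reagent) was preincubated 10 min at RT with compound (up to 57.5 uM final), then substrate plus GAPDH/TPI/NAD/arsenate coupling system with diaphorase/resazurin was added; resorufin fluorescence (525/598 nm) was read after 20 min.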
Sm TGR block = S. mansoni TGR enzyme inhibition; Q962Y6; purified TGR, DTNB reduction, TNB absorbance 405 nm; Potency, µM (titrated, usually from 114 µM), for the others: at the top dose activity change, negative = inhibition, hits mostly inhibitors; 360,000 tested, 3% active; AID 485364; further: potency means the concentration at half of the fitted maximal effect; on the % scale 0 is the no-effect control and ±100 the full control effect; nearly all actives have a fitted effect of over 60% in size
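TGR 20 nM + NADPH 100 uM (dispensed conc.), cpd preinc 15 min RT; start with NADPH (500 uM addition) then DTNB (15 mM addition). Kinetic TNB absorbance, 405 nm filter. Four-parameter Hill fit across titration.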
* hit, by the source's call; i = inactive; ? = inconclusive; . = no result shown; [ ] = another dose, or the depositor's remark. Unless noted, the call rests on the fitted dose curve; in most records, active means well fitted curve in the direction sought with a large enough effect; inconclusive means small, poorly fitted or top-dose-only effect, or another doubt; inactive means no such curve, though single readings can be large; an effect the other way counts as inactive or inconclusive.

SMILES | Shiga toxin inh | Tb PYK inh | LmPK inh | Cycloheximide cs | Giardia FBPA inh | Sm TGR block
Cc1cc(C)c[n+](CC(=O)c2cc3ccccc3oc2=O)c1 | -15 | -2% | 3% | -6 | -4% | ?
CCOc1cc(C2C3=C(CCCC3=O)Nc3ccc4ncccc4c32)ccc1O (stereo not given) | -5 | -4% | 0%[11.5 µM] | -2 | -19% | -19%
COc1ccc(/C=C/C(=O)NCCOc2ccc(C)cc2)cc1 | 8 | -9% | 0% | 1 | 2% | -2%
CCOC(=O)c1sc(NC(=O)c2sccc2C)cc1C | 70* | -24% | ? | 63* | -15% | 5%
Cc1ccc(NC(=O)COC(=O)c2nn(C)cc2Cl)cc1 | 32 | -6% | -2% | 15 | . | 6%
COc1ccc(OC)c(S(=O)(=O)Nc2ccc(O)c3ccccc23)c1 | 35* | ? | -1% | 26* | ? | 10µM*
Cc1ccc(S(=O)(=O)NC(C(=O)N2CCN(S(=O)(=O)c3cccc(F)c3)CC2)C(C)C)cc1 (stereo not given) | . | 6% | . | . | . | -6%
O=C(N/N=C/c1c[nH]c2ccccc12)c1sc2ccccc2c1Cl | 19* | 1% | -2% | 25* | -6% | -9%
O=S(=O)(NCc1nc2ccccc2[nH]1)c1ccccc1 | 31* | -3% | -8% | 19 | . | 5%
O=C(CCN1CCC(c2cccs2)=N1)c1cccs1 | 69* | 2% | 2% | 42* | -11% | ?
Cc1ccnc(NC(=O)Nc2ccc(Br)cc2Cl)c1 | 91* | -10% | -3% | 47* | 4% | 3%
O=C(Nc1cccc([N+](=O)[O-])c1)c1cccc(C(=O)Nc2cccc([N+](=O)[O-])c2)c1 | -3 | 5% | 0% | -5 | 0% | -17%
Clc1cc2nc3ccccn3c2cc1Cl | 68* | -7% | -4% | 20* | 6% | -5%
O=C(CSc1nnc2ccccn12)c1ccc2c(c1)OCCO2 | 37* | -13% | ? | 25* | 2% | -18%
O=S1(=O)CCN(Cc2ccc(Cl)c(Cl)c2)CC1 | 22 | 2% | 0% | -2 | 1% | 15%
CCN(CC)C(=O)CSc1nnc(-c2ccc(F)cc2)n1N | 10 | 0% | 4% | 29 | 11% | 8%
Cc1cc(C(=O)NN=Cc2ccc(OC(=O)c3ccco3)cc2)c(C)o1 | . | -12% | . | . | . | .
O=C(N/N=C/C=C\c1ccccc1[N+](=O)[O-])c1ccco1 | -2 | -1% | 6% | 12 | 0% | -4%
N[C@@H](C(=O)O)c1ccc(C(=O)O)cc1 | . | . | . | . | 0% | .
Cc1ccccc1NC(=S)NNC(=O)c1ccoc1C | 48* | -3% | ? | 35 | -1% | -3%
C=CCN1CCN(C(=O)CCc2ccccc2)CC1 | -5 | -7% | -1% | 1 | -4% | -19%
COC(=O)C1CCN(C(=O)c2sc3nc(-c4ccc(F)cc4)cn3c2C)CC1 | 37* | 8% | 1% | 16* | -3% | 6%
Cc1cccc(OCCn2c(=O)sc3ccccc32)c1 | 79* | -1% | -4% | 36* | 1% | -2%
CN1CCC(OC(=O)COc2ccc(Br)cc2)CC1 | -10 | 0% | 4% | -8 | -3% | 20µM*
CCC(=O)N1Cc2cc(C(=O)NCC(F)(F)F)nc(-c3cccc(-c4cncnc4)c3)c2[C@H]1CCO | . | 7% | . | . | . | .
SMILES | Shiga toxin inh | Tb PYK inh | LmPK inh | Cycloheximide cs | Giardia FBPA inh | Sm TGR block
Cc1ccccc1-c1nc2cc(NC(=O)C3CC3)ccc2o1 | 109* | -6% | -9% | 43* | 4% | ?
Cc1cccc(OCC(=O)NC(=S)N2CCCc3ccccc32)c1 | i | -29% | -1% | 35* | . | 18%
O=C(CSc1ccc(Cl)cc1)NN=C1CCCCCC1 | 35 | -8% | -2% | 14 | -1% | 3%
CCOC(=O)c1cc2c(=O)n3ccccc3nc2n(CC2CCCO2)c1=NC(=O)c1ccccc1C (stereo not given) | . | -4% | . | . | . | -9%
CC(C)OC(=O)c1cccc(-c2ccc(C=O)o2)c1 | 80* | -7% | -1% | 77* | 1% | -29%
CCOc1ccc(CN2CCN(C3CCC3)CC2CCO)cc1 (stereo not given) | . | 0% | 0% | -1 | -3% | 13µM*
O=C(Nc1cc([N+](=O)[O-])ccc1F)c1ccc2c(c1)OCCO2 | 56* | -7% | 1% | 28* | -3% | 8%
O=C1/C(=C/c2ccccn2)COc2ccccc21 | 78* | -10% | -5% | 27* | -5% | ?
CC(C)C[C@@H](CC(=O)N[C@H](CC(=O)N[C@@H]1CCNC[C@H]1C(=O)N[C@H](CC(=O)N[C@@H](CCC(=O)O)CC(=O)O)Cc1ccccc1)C(C)C)NC(=O)[C@@H]1CCCC[C@H]1N | . | . | . | . | 3% | .
O=C(CCl)Nc1ccc(S(=O)(=O)Nc2nccs2)cc1 | -4 | 8% | -1% | -4 | . | 20µM*
CNc1nc(C)c(C(=O)OCc2ccccc2)s1 | 93* | -5% | -1% | 29* | 7% | -14%
C[C@@H]1OC(Nc2ccc(N=Nc3ccccc3)cc2)[C@H](O)[C@H](O)[C@H]1O (stereo not given in full) | 52* | 1% | -1% | 35* | 5% | -1%
Cn1c2cc(C#N)sc2c2cnn(Cc3ccccc3F)c(=O)c21 | -14 | . | . | -8 | . | .
Cc1cccc(C(=O)Nc2ccccc2OCc2cc(=O)n3c(C)csc3n2)c1 | . | 1% | . | . | . | 0%
CCCNc1ccc(-c2nc(-c3ccccn3)no2)cc1[N+](=O)[O-] | . | -3% | . | . | . | 4%
Cc1nn(-c2ccccc2)c(Cl)c1/C=N/Nc1nc2ccccc2[nH]1 | 146* | -7% | -25% | 39* | 3% | 1%
O=C1/C(=C/c2ccccc2[N+](=O)[O-])COc2ccccc21 | 155* | -5% | -2% | 76* | -1% | ?
Cc1ccc(CC(=O)Nc2ccc(Cl)cn2)cc1 | 70* | 1% | 4% | 41* | 4% | -13%
COc1ccc(C(=O)/C=C/c2cn(CC(O)CN3CCc4ccccc43)c3ccccc23)cc1OC (stereo not given) | . | -6% | . | . | . | -19%
COc1ccc(S(=O)(=O)N2CCOC2CNC(=O)C(=O)NCCCN2CCOCC2)cc1OC (stereo not given) | . | -12% | . | . | . | .
C=CCN(CC=C)Cc1c(O)ccc2c(=O)c(-c3ccccc3)coc12 | 9 | -16% | -1% | 10 | 6% | 13µM*
Cn1c(=O)c2cc(NC(=O)NCCc3ccccc3)ccc2n1Cc1cccc(C(F)(F)F)c1 | . | -2% | . | . | . | .
Cc1ccc(/C=N/OC(=O)c2nn(C)cc2Cl)cc1 | 89* | 3% | -18% | 55* | 1% | -8%
COc1ccc(-c2cc(=O)c3cc(F)ccc3[nH]2)cc1 | -5 | -4% | 0% | 45 | -6%[89.2 µM] | -7%
C/C(=N\NC(=O)c1ccc(F)cc1)c1ccccn1 | 97* | 0% | -16% | 62* | ? | 0%
